Laboratory results reported in PubChem BioAssay AID1159580 (chemical genetic matrix, 2015).
The campaign covered roughly 5,500 compounds. About 2,000 (36%) were called active. Not shown: some 18% with an inconclusive outcome. Cut-off read from the data, not from the text of the source: active = normalized growth mostly below about 0.91 (no sharp cut-off); inconclusive = no clear call, values can overlap the other calls; inactive = mostly above about 0.92. The list shows a part of the results.

Experiment: chemical genetic growth profiling, strain panel (AID 1159580);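 note: tested at 20 µM; growth read once vehicle control cultures reached saturation at 30 °C; 1 = growth at the plate median or of vehicle wells; lower values mean less growth of the strain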
Conditions: growth OD

Measured: normalized growth

COC(=O)CC1C2(C)CC34OC5(C)OC6(C7/C(=C(/O)C(C)C)C(=O)OC(c8ccoc8)C7(C)C(OC(=O)C(C)C)C(OC)C6(O5)C13C)C(OC)C4(OC)C2OC(C)=O (stereo not drawn)
inactive: S. cerevisiae deletion strains, locus YAL013W, strain DEP1, hits give low values 0.997 | S. cerevisiae deletion strains, locus YBR021W, strain FUR4, hits give low values 1.02 | S. cerevisiae deletion strains, locus YBR229C, strain ROT2, hits give low values 1 | S. cerevisiae deletion strains, locus YCL029C, strain bik1, hits give low values 0.99 | S. cerevisiae deletion strains, locus YDL035C, strain GPR1, hits give low values 1.02 | S. cerevisiae deletion strains, locus YDL074C, strain BRE1, hits give low values 1.01 | S. cerevisiae deletion strains, locus YDL101C, strain DUN1, hits give low values 1.01 | S. cerevisiae deletion strains, locus YDL134C, strain PPH21, hits give low values 1.01 | S. cerevisiae deletion strains, locus YDL185W, strain tfp1, hits give low values 0.991 | S. cerevisiae deletion strains, locus YDL192W, strain arf1, hits give low values 0.994 | S. cerevisiae deletion strains, locus YDR101C, strain arx1, hits give low values 0.991 | S. cerevisiae deletion strains, locus YDR162C, strain NBP2, hits give low values 1.01 | S. cerevisiae deletion strains, locus YDR318W, strain mcm21, hits give low values 0.988 | S. cerevisiae deletion strains, locus YDR388W, hits give low values 0.995 | S. cerevisiae deletion strains, locus YDR502C, strain sam2, hits give low values 0.988 | S. cerevisiae deletion strains, locus YEL061C, strain CIN8, hits give low values 0.994 | S. cerevisiae deletion strains, locus YER110C, hits give low values 0.988 | S. cerevisiae deletion strains, locus YER155C, strain BEM2, hits give low values 1 | S. cerevisiae deletion strains, locus YER167W, strain BCK2, hits give low values 1.02 | S. cerevisiae deletion strains, locus YGL078C, strain dbp3, hits give low values 0.979 | S. cerevisiae deletion strains, locus YGL086W, strain mad1, hits give low values 0.975 | S. cerevisiae deletion strains, locus YGL248W, strain PDE1, hits give low values 1.01 | S. cerevisiae deletion strains, locus YGR078C, strain PAC10, hits give low values 1.02 | S. cerevisiae deletion strains, locus YGR135W, strain pre9, hits give low values 0.987 | S. cerevisiae deletion strains, locus YGR229C, strain SMI1, hits give low values 1 | S. cerevisiae deletion strains, locus YGR252W, strain gcn5, hits give low values 0.937 | S. cerevisiae deletion strains, locus YHR030C, strain SLT2, hits give low values 1.01 | S. cerevisiae deletion strains, locus YHR079C, strain IRE1 (second series), hits give low values 0.985 | S. cerevisiae deletion strains, locus YHR094C, strain hxt1, hits give low values 0.989 | S. cerevisiae deletion strains, locus YHR129C, strain ARP1, hits give low values 1.01 | S. cerevisiae deletion strains, locus YHR200W, strain rpn10, hits give low values 0.99 | S. cerevisiae deletion strains, locus YIL066C, strain RNR3, hits give low values 1.03 | S. cerevisiae deletion strains, locus YIL073C, strain SPO22, hits give low values 1.03 | S. cerevisiae deletion strains, locus YIL125W, strain kgd1, hits give low values 0.991 | S. cerevisiae deletion strains, locus YIR030C, strain dcg1, hits give low values 0.996 | S. cerevisiae deletion strains, locus YJL095W, strain BCK1, hits give low values 1.03 | S. cerevisiae deletion strains, locus YJL134W, strain LCB3, hits give low values 1.01 | S. cerevisiae deletion strains, locus YJL168C, strain set2, hits give low values 0.986 | S. cerevisiae deletion strains, locus YJL187C, strain SWE1 (second series), hits give low values 1.01 | S. cerevisiae deletion strains, locus YJR043C, strain POL32, hits give low values 1.01 | S. cerevisiae deletion strains, locus YJR075W, strain HOC1, hits give low values 1.01 | S. cerevisiae deletion strains, locus YKL009W, strain mrt4, hits give low values 0.984 | S. cerevisiae deletion strains, locus YKL068W, hits give low values 1 | S. cerevisiae deletion strains, locus YKL085W, strain MDH1 (second series), hits give low values 1 | S. cerevisiae deletion strains, locus YKL085W, strain MDH1, hits give low values 1 | S. cerevisiae deletion strains, locus YKR001C, strain vps1, hits give low values 0.988 | S. cerevisiae deletion strains, locus YLR039C, strain RIC1, hits give low values 1.04 | S. cerevisiae deletion strains, locus YLR058C, strain SHM2, hits give low values 1.01 | S. cerevisiae deletion strains, locus YLR102C, strain apc9, hits give low values 0.988 | S. cerevisiae deletion strains, locus YLR262C, strain YPT6, hits give low values 1.05 | S. cerevisiae deletion strains, locus YLR268W, strain sec22, hits give low values 0.989 | S. cerevisiae deletion strains, locus YLR330W, strain CHS5, hits give low values 1.01 | S. cerevisiae deletion strains, locus YLR342W, strain FKS1 (second series), hits give low values 0.999 | S. cerevisiae deletion strains, locus YLR371W, strain rom2, hits give low values 0.983 | S. cerevisiae deletion strains, locus YLR418C, strain cdc73, hits give low values 1.01 | S. cerevisiae deletion strains, locus YML016C, strain PPZ1, hits give low values 1 | S. cerevisiae deletion strains, locus YML032C, strain rad52, hits give low values 0.985 | S. cerevisiae deletion strains, locus YML124C, strain tub3, hits give low values 0.99 | S. cerevisiae deletion strains, locus YMR078C, strain ctf18, hits give low values 0.994 | S. cerevisiae deletion strains, locus YMR223W, strain ubp8, hits give low values 0.994 | S. cerevisiae deletion strains, locus YMR307W, strain GAS1, hits give low values 1.05 | S. cerevisiae deletion strains, locus YNL067W, strain RPL9B, hits give low values 1 | S. cerevisiae deletion strains, locus YNL233W, strain BNI4, hits give low values 1.04 | S. cerevisiae deletion strains, locus YNL250W, strain rad50, hits give low values 1.02 | S. cerevisiae deletion strains, locus YNL271C, strain bni1, hits give low values 0.992 | S. cerevisiae deletion strains, locus YNL298W, strain CLA4, hits give low values 0.987 | S. cerevisiae deletion strains, locus YNL307C, strain MCK1, hits give low values 0.996 | S. cerevisiae deletion strains, locus YNL322C, strain KRE1, hits give low values 1 | S. cerevisiae deletion strains, locus YNR052C, strain pop2, hits give low values 0.977 | S. cerevisiae deletion strains, locus YOL012C, strain htz1 0.95 | S. cerevisiae deletion strains, locus YOL147C, strain pex11, hits give low values 0.984 | S. cerevisiae deletion strains, locus YOR061W, strain CKA2, hits give low values 1.01 | S. cerevisiae deletion strains, locus YOR069W, strain VPS5, hits give low values 1.01 | S. cerevisiae deletion strains, locus YOR136W, strain idh2, hits give low values 0.991 | S. cerevisiae deletion strains, locus YOR144C, strain elg1, hits give low values 0.989 | S. cerevisiae deletion strains, locus YOR184W, strain ser1, hits give low values 0.976 | S. cerevisiae deletion strains, locus YOR316C, strain cot1, hits give low values 0.992 | S. cerevisiae deletion strains, locus YPR119W, strain clb2, hits give low values 0.982 | S. cerevisiae deletion strains, locus YPR141C, strain kar3, hits give low values 0.998 | S. cerevisiae deletion strains, locus YPR163C, strain tif3, hits give low values 0.999 | S. cerevisiae deletion strains, locus YPR167C, strain met16, hits give low values 0.99 | S. cerevisiae deletion strains, strain wtn01, hits give low values 0.974 | S. cerevisiae strains, strain wild type, hits give low values 1.01
